# Laboratory results: PubChem BioAssay (EPA / NIEHS)
# The source made the active and inactive calls. Rule for the calls: active = hit-call score of the fitted dose curve at least 0.9, where 1 is the maximum; inactive = score below 0.9.
# Biological target: Hepatocyte nuclear factor 6 (Homo sapiens) (UniProt Q9UBC0)
# Experiment: ATG_HNF6_CIS: Attagene CIS-FACTORIAL HepG2 Assay for human Hepatocyte Nuclear Factor 6 (HNF6) (AID 2282952)
# Conditions: HepG2 Attagene cis-factorial HNF6 reporter transcription; actives raise or lower the signal
# Description: ATG_CIS is a cell-based, multiplexed-readout assay that uses HepG2, a human liver cell line, with measurements taken at 24 hours after chemical dosing in a 24-well plate.ATG_HNF6_CIS is one of 52 assay component(s) measured or calculated from the ATG_CIS assay. It is designed to make measurements of mRNA induction, a form of inducible reporter, as detected with fluorescence intensity signals by Reverse transcription polymerase chain reaction (RT-PCR) and Capillary electrophoresis technology.Data from the assay component ATG_HNF6_CIS was analyzed into 1 assay endpoint. This assay endpoint, ATG_HNF6_CIS, was analyzed with bidirectional fitting relative to DMSO as the negative control and baseline of activity. Using a type of inducible reporter, measures of mRNA for gain or loss-of-signal activity can be used to understand the reporter gene at the transcription factor-level as they relate to the gene ONECUT1. Furthermore, this assay endpoint can be referred to as a primary readout, because this assay has produced multiple assay endpoints where this one serves a reporter gene function. To generalize the intended target to other relatable targets, this assay endpoint is annotated to the dna binding intended target family, where the subfamily is homeobox protein.
# Human liver HepG2 cells are transiently transfected with multiple reporter transcription units (MRTUs) in 6-well plates using FuGene 6 reagent (Roche; 3 ml FuGene/1 mg DNA). The MRTU constructs are regulated by a cis-regulating element (promoter). […] A major difference between the CIS and TRANS system is that in CIS activities of endogenous TFs are measured, whereas the TRANS assay evaluates changes in activities of exogenous, chimeric NR-Gal4 proteins. […] At the end of 24 hour incubation, total RNA was isolated using TriZol reagent (Invitrogen). The isolated RNA is then reverse-transcribed using oligo(dT) primer and Mo-MLV reverse transcriptase (Invitrogen) with DNAse I (Ambion) treatment for 30 min. The one-tenth of the produced cDNA was amplified by PCR using Taq DNA polymerase (Invitrogen) and two reporter sequence-specific primers. The PCR products were fluorescently labeled by primer extension with 6-arboxyfluorescein (6-FAM) 5'-labeled reporter sequence-specific primer (2 min at 95 C, 20 s at 68 C and 10 min at 72 C) and these products were digested with 5U of HpaI (New England Biolabs) for 2h at 37 C. The fragments were purified using Qiaquick PCR columns (Qiagen), analyzed on an ABI 3130xL genetic analyzer (Applied Biosystems) with peak positions identified by using a set of X-rhodamine (ROX)-labeled MapMarker1000 molecular weight standards (BioVentures). The raw capillary electrophoresis data was processed using Attagraph software (Attagene).
# Sequence of Hepatocyte nuclear factor 6 (Homo sapiens) (Q9UBC0 whole entry, looked up): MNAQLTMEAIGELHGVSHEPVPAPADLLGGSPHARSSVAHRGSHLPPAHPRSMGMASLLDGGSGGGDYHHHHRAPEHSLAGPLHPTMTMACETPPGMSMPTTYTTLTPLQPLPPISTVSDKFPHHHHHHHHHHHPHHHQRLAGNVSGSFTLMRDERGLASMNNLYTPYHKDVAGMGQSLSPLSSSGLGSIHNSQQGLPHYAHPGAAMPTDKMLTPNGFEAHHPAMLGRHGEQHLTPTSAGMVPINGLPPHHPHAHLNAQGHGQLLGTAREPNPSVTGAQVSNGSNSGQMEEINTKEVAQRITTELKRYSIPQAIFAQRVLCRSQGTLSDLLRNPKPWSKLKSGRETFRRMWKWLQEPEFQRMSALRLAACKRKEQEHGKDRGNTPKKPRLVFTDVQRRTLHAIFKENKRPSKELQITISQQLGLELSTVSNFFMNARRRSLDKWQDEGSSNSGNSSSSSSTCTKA
Structure (SMILES),outcome,AC50
O=C(O)c1cccc(Oc2ccccc2)c1,inactive,–
O=P(OC(CCl)CCl)(OC(CCl)CCl)OC(CCl)CCl,–,153 µM (active)
O=C(O)CCN(C1(C(=O)NO)CCCC1)S(=O)(=O)c1ccc(Oc2ccc(F)cc2)cc1,inactive,–
CCCCC(CC)COC(=O)CCCCCCCCC(=O)OCC(CC)CCCC (stereo not given),inactive,–
CC(C)CC(C)(O)C#CC(C)(O)CC(C)C (stereo not given),inactive,–
CCNc1ccccc1,inactive,–
On1ccccc1=S,inactive,–
Cc1[nH]cnc1C[C@H]1CCc2c(C)c3ccccc3n2C1=O,inactive,–
C=CC(=C)CCC=C(C)C,inactive,–
CC(=O)c1ccc2c(c1)[C@H](NC(=O)c1ccc(F)cc1)[C@@H](O)C(C)(C)O2,inactive,–
Cc1ccc(S(=O)(=O)O)cc1C,inactive,–
O=C(CCCCCCCCc1cccnc1)N1CCC(C=C(c2ccccc2)c2ccccc2)CC1,–,23.9 µM (active)
CCOC(=O)CC(CC(=O)OCC)(OC(C)=O)C(=O)OCC,inactive,–
COCCOc1cc2cc(C(=O)NC3CCN(C(C)C)CC3)n(CC(=O)Nc3ccc(Cl)cn3)c2cn1,–,28.6 µM (active)
CCOCCO,inactive,–
O=C(O)c1cc(N=Nc2ccc(S(=O)(=O)Nc3ccccn3)cc2)ccc1O,inactive,–
O=c1n(CC2CO2)c(=O)n(CC2CO2)c(=O)n1CC1CO1 (stereo not given),inactive,–
COC(=O)CC(=O)OC,inactive,–
COc1ccc(-n2nc(C(F)F)cc2-c2ccc(S(C)=O)cc2)cc1 (stereo not given),inactive,–
CC(=O)OC[C@H]1O[C@@](COC(C)=O)(O[C@H]2O[C@H](COC(C)=O)[C@@H](OC(C)=O)[C@H](OC(C)=O)[C@H]2OC(C)=O)[C@@H](OC(C)=O)[C@@H]1OC(C)=O,inactive,–

Structure (SMILES),outcome,AC50
CCOC(=O)COc1ccc2c(c1)CC(NCC(O)c1cccc(Cl)c1)CC2 (stereo not given),inactive,–
CC[C@H]1OC(=O)[C@H](C)[C@@H](O[C@H]2C[C@@](C)(OC)[C@@H](O)[C@H](C)O2)[C@H](C)[C@@H](O[C@@H]2O[C@H](C)C[C@H](N(C)C)[C@H]2O)[C@](C)(O)C[C@@H](C)C(=O)[C@H](C)[C@@H](O)[C@]1(C)O,inactive,–
O=C1CCCCCN1,inactive,–
O=C(OC[C@H]1O[C@@H](OC(=O)c2cc(O)c(O)c(OC(=O)c3cc(O)c(O)c(O)c3)c2)[C@H](OC(=O)c2cc(O)c(O)c(OC(=O)c3cc(O)c(O)c(O)c3)c2)[C@@H](OC(=O)c2cc(O)c(O)c(OC(=O)c3cc(O)c(O)c(O)c3)c2)[C@@H]1OC(=O)c1cc(O)c(O)c(OC(=O)c2cc(O)c(O)c(O)c2)c1)c1cc(O)c(O)c(OC(=O)c2cc(O)c(O)c(O)c2)c1,inactive,–
Cc1ccc(C)c(O)c1,inactive,–
CCOc1cccc(-n2cc(C(=O)N3CCN(c4cc(C(=O)O)c5ccccc5c4)CC3)nc2-c2ccc(C)cc2)c1,inactive,–
CNS(=O)(=O)c1cc(C(=O)N2CCC(CCN3C4CCC3CC(n3c(C)nc5ccccc53)C4)(c3cccc(F)c3)CC2)c(Cl)cc1F (stereo not given),inactive,–
Oc1ccc2c(c1)-c1ccccc1C2,inactive,–
CC[C@H](C)C(=O)O[C@H]1C[C@@H](C)C=C2C=C[C@H](C)[C@H](CC[C@@H]3C[C@@H](O)CC(=O)O3)[C@H]21,inactive,–
C1=CCCC=CCCC=CCC1,inactive,–
CC(C)=CCC/C(C)=C\CO,inactive,–
CC1(C)C(=O)N(Br)C(=O)N1Br,inactive,–
CCN(C(=O)c1cc(C)cc(OC[C@H](C)Nc2ccncc2)c1)C(C)C,inactive,–
CC(=O)OCCC(C)C,inactive,–
CCCCCCCCO,inactive,–
CN(C)c1ccc(Cc2ccc(N(C)C)cc2)cc1,inactive,–
O=C(O)CC(O)C(=O)O (stereo not given),inactive,–
Cc1ccc(O)cc1,inactive,–
CC(C)CCCCCCOC(=O)c1ccc(C(=O)OCCCCCCC(C)C)c(C(=O)OCCCCCCC(C)C)c1,inactive,–
O=C1CCC(N2C(=O)c3ccccc3C2=O)C(=O)N1 (stereo not given),inactive,–
